IMPase cell inh – membrane-permeable compound that blocks inositol monophosphatase. P97697. CHO-M1 cells, IP1 accumulation, HTRF TR-FRET ratio. inhibition (IP1 accumulation), % at 46.1 µM. 120,000 tested, under 10 active; active = well fitted curve in the direction sought with a large enough effect in the signal ratio, not every such curve was filed as active; inconclusive = small, poorly fitted or top-dose-only effect, or a change in a side signal; inactive = no such curve, though single readings can be large or run the other way; the % refers to the signal ratio;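 also: cells stimulated with carbachol in lithium chloride buffer; plate controls were DMSO basal wells for no effect and reference inhibitor wells for full effect; higher means more IMPase inhibition seen as more IP1 and lower FRET ratio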
Target sequence (P97697 whole entry, looked up): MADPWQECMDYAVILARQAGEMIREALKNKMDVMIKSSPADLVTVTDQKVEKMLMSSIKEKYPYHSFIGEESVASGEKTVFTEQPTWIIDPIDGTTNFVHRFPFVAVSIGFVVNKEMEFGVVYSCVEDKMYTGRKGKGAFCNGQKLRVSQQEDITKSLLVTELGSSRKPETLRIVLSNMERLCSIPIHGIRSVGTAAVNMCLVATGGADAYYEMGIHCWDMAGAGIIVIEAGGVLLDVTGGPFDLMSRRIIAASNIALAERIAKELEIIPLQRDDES
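Cellular IMPase inhibition is scored as a rise in cytosolic IP1, detected by competitive TR-FRET between d2-labelled IP1 and a europium anti-IP1 antibody. M1-expressing CHO cells were stimulated with carbachol for 30 min at 37C, with lithium (50 mM LiCl) present in the buffer.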
ALDH1A1 inh – ALDH1A1 (human) enzyme inhibition; Purified ALDH1A1, NADH fluorescence, propionaldehyde substrate; actives 7.3% (n = 220,000); P00352; Potency, µM (highest dose often 75.3 µM), inactives show top-dose activity, negative = inhibition, usual class: inhibitors;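 also: potency is read from the fitted curve at half-maximal effect; plate controls were no enzyme wells and a reference inhibitor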
HPGD inh – blocks human HPGD enzyme activity | actives 4.3% (n = 150,000) | P15428 | AID 894 | Potency, µM, inactives show at the highest dose activity change, negative = inhibition, usual class: inhibitors | purified HPGD, NADH fluorescence kinetic, PGE2 substrate; also: potency is read from the fitted curve at half-maximal effect
Target sequence (P15428 whole entry, looked up): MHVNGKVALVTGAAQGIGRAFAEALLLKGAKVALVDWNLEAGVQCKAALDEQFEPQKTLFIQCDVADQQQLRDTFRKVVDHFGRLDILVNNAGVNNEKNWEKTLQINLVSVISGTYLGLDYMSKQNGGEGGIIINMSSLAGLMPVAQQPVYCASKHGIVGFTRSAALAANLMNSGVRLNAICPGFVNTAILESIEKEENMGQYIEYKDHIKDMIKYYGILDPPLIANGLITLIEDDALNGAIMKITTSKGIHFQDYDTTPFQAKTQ
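NADH formation kinetics: reaction with 30 uM PGE2 and 1 mM NAD+ (final), 20 nM enzyme, Tris-HCl pH 8 with Tween 20, after 15 min compound preincubation at room temperature. Fluorescence change, last versus first of five reads.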
PNC assembly inh – blocks assembly of the perinucleolar compartment; PC3M PTB-GFP, PNC prevalence imaging, 16 h; hits give low values; actives 3.1% (n = 140,000); activity change (PNC), negative = inhibition, % at 10 µM;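 active = readout at or below -70, meaning at least 70% loss of cells showing the perinucleolar compartment, a nuclear body marking cancer cells; inconclusive = readout between -30 and a set limit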;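 also: plate controls were DMSO wells for no effect and camptothecin positive control wells for full effect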
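Read-out is percentage of cells bearing a perinucleolar compartment, from automated 20x imaging of fixed, Hoechst-stained PC3M PTB-GFP cells. Cells were seeded 4 h, then exposed 16 h to compound (23 nl of library stock) in duplicate plates.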
IMPase Li inh – membrane-permeable IMPase blocker, potentiated with lithium. CHO-M1 cells, IP1 TR-FRET (IP-One), carbachol + lithium. Potency, µM (top dose mostly 59.4 µM), for the others: top-dose activity, negative = IMPase inhibition, most hits filed as inhibitors. actives 0.35% (n = 210,000). AID 1457; active = well fitted inhibition curve with a large enough effect; inconclusive = small, poorly fitted or top-dose-only effect; inactive = no such curve, though single readings can be large or run the other way;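 also: IP1 builds up when IMPase is blocked and the TR-FRET signal falls; potency is read from the fitted curve at half-maximal effect; plate controls were basal vehicle for no effect and high inhibitor control for full effect; nearly all actives have a fitted effect of over 50% in size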
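IP1 accumulation measured by competitive TR-FRET in lysed CHO-M1 cells after 30 min compound exposure at 37C, with a small lithium addition to potentiate weak responses. Hill-equation AC50 from ratio and donor-channel data.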
* = called active by the depositor; ? = inconclusive; . = no result shown; ! = not active in a repeat; [ ] = dose if it differs, or a comment. An excerpt weighted towards active compounds, which were near 11% of everything screened. Unless noted, calls follow the shape of the dose curve; as a rule, active = well fitted inhibition curve with a large enough effect (not every such curve was filed as active); inconclusive = small, poorly fitted or top-dose-only effect, or another doubt; inactive = no such curve, though single readings can be large or run the other way. Unless noted, % is scaled to controls: 0 for no effect and ±100 for the full control effect.

SMILES	IMPase cell inh	ALDH1A1 inh	HPGD inh	PNC assembly inh	IMPase Li inh
COc1ccc(S(=O)(=O)Nc2ccc(Cl)cn2)c(C)c1C	-17	13µM*	-30%	22	7%
O=C(Nc1ccc(SC(F)(F)F)cc1)c1ccccn1	.	-1%	.	.	12%
CCC(C)NC(=O)CCSCCC(=O)NC(C)CC (configuration not stated)	.	1%	-15%	-104*	-10%
O=C1c2oc3ccccc3c(=O)c2C(c2cccnc2)N1Cc1ccco1 (configuration not stated)	-2	14µM*	-1%	-6	31%[38.3 µM]
COc1ccc(C(=O)N2CCC3(CCN(C)CC3)CC2)cc1	.	9%	-1%	.	8%
O=C(c1cc2nc(C3CC3)cc(C(F)F)n2n1)N1CCOCC1	-5	?	32µM*	?	22%[38.3 µM]
CC(C)(C)c1ccc(C(=O)N2CCN(c3nc4ccccc4o3)CC2)cc1	-2	9%	-6%	-23	11%[38.3 µM]
COC(=O)c1cccc(N(C(=O)c2cnccn2)C(C(=O)NC2CCCCC2)c2cn(C)nc2C)c1 (configuration not stated)	-9[1.84 µM]	0%	-9%	?	22%[38.3 µM]
O=C(COc1ccccc1)N1CCN(S(=O)(=O)c2cccc([N+](=O)[O-])c2)CC1	.	-6%	.	.	-2%
O=C(O)CCc1nn2c3ccccc3n(CC(=O)c3cccs3)c2nc1=O	.	?	.	.	-10%
Oc1ccc(/C=N/NC(=S)N/N=C/c2ccc(O)cc2)cc1	.	-9%	.	.	-2%
CC(SCc1ccccc1)C(=O)N/N=C/c1cccs1 (configuration not stated)	0	11%	-11%	10	-1%
O=C(Cc1ccc(Cl)cc1)N1CCN(C(=O)c2ccco2)CC1	3	-6%	0%	39	-22%[38.3 µM]
O=C(NC(=S)Nc1ccc(Cc2ccncc2)cc1)c1ccc(F)cc1	.	20µM*	.	.	20%
CCN(CC)CC(O)COc1ccccc1C(=O)CCc1ccccc1 (configuration not stated)	25	5%	.	-86*	.
COc1cc(S(=O)(=O)Nc2ccc(Br)cc2)ccc1N	.	-13%	.	.	4%
COc1ccc(-n2c(=O)c(CCc3ccccc3)nc3cnc(N4CCN(C)CC4)nc32)cc1	.	-11%	.	.	2%
Cc1ccc(SCC(=O)N(Cc2nc(-c3ccccc3)no2)C(C)C)cc1	4	25µM*	5%	23	31%[38.3 µM]
CC(C)c1ccc(S(=O)(=O)/N=C2/C=C(Sc3ncn[nH]3)C(=O)c3ccccc32)cc1	?	1.8µM*	1.4µM*	?	46%
CCOc1ccc(S(=O)(=O)N2CCN(C(=S)NC3CC3)CC2)cc1	.	?	.	.	-1%
c1ccc(-c2nnc(CN3CCCc4ccccc43)o2)cc1	17	8.9µM*	?	-2	18%[38.3 µM]
O=Cc1cn(CC(=O)N2CCc3ccccc32)c2ccccc12	.	18µM*	.	.	6%
CN1C(=O)C2(Oc3ccccc3C3CC(c4ccccc4)=NN32)c2ccccc21 (configuration not stated)	8	25µM*	-12%	4	5%[38.3 µM]
CC(=O)N1CCN(CCN=CC2=C(O)CC(c3ccco3)CC2=O)CC1 (configuration not stated)	3	5%	-17%	?	7%[38.3 µM]
Cc1c(C(=O)OCC(=O)NCc2ccc3c(c2)OCO3)cccc1[N+](=O)[O-]	.	7.9µM*	-15%	-11	-7%
SMILES	IMPase cell inh	ALDH1A1 inh	HPGD inh	PNC assembly inh	IMPase Li inh
COc1cc(/C=N/Nc2nc(C)cc(=O)[nH]2)ccc1OC(=O)c1cccnc1	.	13%	.	.	2%
Cc1ccccc1NS(=O)(=O)c1cc(S(C)(=O)=O)ccc1C	.	4%	-8%	-18	-3%
CC(=O)[C@@H]1[C@@H]2C(=O)N(c3ccc(F)c(Cl)c3)C(=O)[C@@H]2C2c3ccccc3C=CN21 (some centres not stated)	14	25µM*	22µM*	53	6%
Cc1cc(C)c(NC(=O)CSc2nccn2C)c(C)c1	.	-7%	6.3µM*	-17	2%
O=C(NCCCCc1ccccc1)C12CN(Cc3ccccc3)CC1C(c1cccc([N+](=O)[O-])c1)=NO2 (configuration not stated)	1	?	-7%	23	-1%
COc1cccc(Cn2c(=O)cnc3cnc(N4CCOCC4)nc32)c1	.	?	?	.	5%
CC1CCN(c2c(NCc3ccc(C(=O)N4c5ccccc5CC4C)cc3)c(=O)c2=O)CC1 (configuration not stated)	-11	-11%	13µM*	18	15%
CCOc1ccc(CCNC(=O)COC(=O)c2nc3nc(C)cc(C)n3n2)cc1OCC	.	-2%	-5%	-14	-1%
COc1ccc(C=O)cc1COc1c(F)c(F)cc(F)c1F	-6	?	-14%	22	20%[38.3 µM]
Cc1cc(C(=O)c2ccccc2)c(NC(=O)CCl)s1	.	2.5µM*	?	?	4%
COCCn1c(=NC(=O)c2nc3ccccc3s2)sc2cc(S(C)(=O)=O)ccc21	12	?	?	0	22µM*
Cc1noc(C)c1C(=O)Nc1ccc(F)cc1	.	7%	.	.	-3%
COc1cccc(OC)c1C(=O)NC(=S)Nc1ccc2c(c1)Cc1ccccc1-2	7	10µM*	-17%	?	-22%[38.3 µM]
Cc1nc(-c2ccccc2O)n(-c2ccccc2)n1	-1	1%	-5%	-5	26%[38.3 µM]
CN(C)S(=O)(=O)c1cccc(NC(=O)CN2C(=O)NC(CCc3ccccc3)C2=O)c1 (configuration not stated)	.	-7%	.	.	4%
CCN(CC)S(=O)(=O)c1ccc(Cc2ncc(C(F)(F)F)cc2Cl)s1	11	?	-17%	34	28%[38.3 µM]
Cc1nn(-c2ccccc2)c(C)c1/C=N/n1c(-c2ccncc2)n[nH]c1=S	.	22µM*	.	.	12%
CCOC(=O)C1(CCOc2ccccc2)CCN(Cc2ccc3nonc3c2)CC1	.	28µM*	.	.	23%
O=[n+]1c2c(n([O-])c3cc(F)ccc31)CCCC2	13	-2%	-22%	?	8%[38.3 µM]
CCOc1cccc(-c2cc(C(=O)N/N=C/c3cccc(OC)c3O)[nH]n2)c1	.	4%	-12%	.	.
COC(=O)CCC(=O)OC1(C)C(=O)C2=CN(Cc3ccc(OC)cc3)C(c3ccc(OC)cc3)=CC2=C(Br)C1=O (configuration not stated)	.	3.2µM*	-12%	.	9%
COc1ccccc1NC(=O)CSc1nnnn1Cc1ccccc1	4	-5%	-9%	?	10%[38.3 µM]
COc1cc2c3nnc(-c4ccc(F)cc4)c-3cn(Cc3ccc(C)cc3)c2cc1OC	1	4.5µM*	-16%	-17	-7%[38.3 µM]
O=C(c1coc2ccc(O)cc12)C1CC1	6	2.8µM*	-14%	?	-42%[38.3 µM]
Cc1cc2nc(SCCOC(=O)Nc3ccc(Cl)cc3)nc(C)c2cc1C	3	3%	14µM*	-18	17%[38.3 µM]
O=C(Nc1ccccc1)N1CCC(c2ccccc2)C1 (configuration not stated)	-10	3%	-6%	13	-8%[38.3 µM]
O=C(Nc1ccc(Cl)cc1)OCc1cc(-c2ccccc2Cl)on1	11	4µM*	-4%	105	-2%[38.3 µM]
Cc1cnc(CNc2nc(-c3ccoc3)nc3ccccc23)cn1	.	?	.	.	26%

Bioassay records (PubChem BioAssay)
